Test results: PubChem BioAssay
A number with no mark means an inactive call. For part of these data: Results with a measured potency or affinity are listed apart. Active and inactive are the calls of the source. Unless noted, no rule for the calls is given here.

Assays:
[1] = antimalarial activity against Dd2 strain (AID 2302;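 active = growth inhibition above 50% at the single 2 µM test dose, taken to imply half-maximal potency below 2 µM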;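 also: 0% = DMSO untreated growth and 100% = chloroquine plus artemisinin killed control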); settings: P. falciparum Dd2 in RBCs, LDH growth readout, 72 h; at 2 µM; active compounds read high
[2] = HepG2 cytotoxicity, primary screen, cytotoxicity control for P. falciparum antimalarial project, cell-based, ATP luminescence (AID 2303;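 active = inhibition above 50%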;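 also: 0% = DMSO wells and 100% = digitonin-killed cells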); settings: HepG2 viability, 24-48 h, at 10 µM, active compounds read high
[3] = target: L-lactate dehydrogenase (Plasmodium falciparum (isolate CDC / Honduras)) (UniProt Q27743); assay: PfLDH activity inhibition – cell lysate, 3D7 strain, counter-screen for P. falciparum growth inhibition project (AID 2304);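 also: 0% = vehicle and 100% = reference inhibitor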; settings: P. falciparum 3D7 crude extract, LDH APAD/NBT absorbance; at 2 µM; active compounds read high
Chain of L-lactate dehydrogenase (Plasmodium falciparum (isolate CDC / Honduras)) (Q27743 whole entry, looked up): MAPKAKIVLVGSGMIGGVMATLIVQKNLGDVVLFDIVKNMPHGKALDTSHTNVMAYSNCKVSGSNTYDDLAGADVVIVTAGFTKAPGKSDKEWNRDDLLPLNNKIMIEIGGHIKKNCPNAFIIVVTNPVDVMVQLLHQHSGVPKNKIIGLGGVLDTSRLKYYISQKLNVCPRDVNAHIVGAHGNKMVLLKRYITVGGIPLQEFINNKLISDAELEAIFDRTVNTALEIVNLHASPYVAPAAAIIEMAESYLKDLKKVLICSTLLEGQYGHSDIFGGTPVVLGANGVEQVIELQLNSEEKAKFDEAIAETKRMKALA

[4] = inhibition of 3D7 malaria parasite growth – strain 3D7 (AID 2306);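 also: 0% = DMSO wells and 100% = chloroquine plus artemisinin control wells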; settings: P. falciparum 3D7 erythrocytic growth, LDH absorbance, 72 h; at 2 µM; active compounds read high
[5] = target: Calcium-dependent protein kinase 1 (Plasmodium falciparum (isolate 3D7)) (UniProt P62344); assay: PfCDPK1 kinase inhibitors, biochemical, TCAMS library (AID 1159585; cut-off not given, nearly all actives have IC50 up to about 0.98 µM;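 also: inhibitors leave more ATP so luminescence rises with inhibition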); settings: recombinant PfCDPK1, Kinase-Glo ATP depletion luminescence
Chain of Calcium-dependent protein kinase 1 (Plasmodium falciparum (isolate 3D7)) (P62344 whole entry, looked up): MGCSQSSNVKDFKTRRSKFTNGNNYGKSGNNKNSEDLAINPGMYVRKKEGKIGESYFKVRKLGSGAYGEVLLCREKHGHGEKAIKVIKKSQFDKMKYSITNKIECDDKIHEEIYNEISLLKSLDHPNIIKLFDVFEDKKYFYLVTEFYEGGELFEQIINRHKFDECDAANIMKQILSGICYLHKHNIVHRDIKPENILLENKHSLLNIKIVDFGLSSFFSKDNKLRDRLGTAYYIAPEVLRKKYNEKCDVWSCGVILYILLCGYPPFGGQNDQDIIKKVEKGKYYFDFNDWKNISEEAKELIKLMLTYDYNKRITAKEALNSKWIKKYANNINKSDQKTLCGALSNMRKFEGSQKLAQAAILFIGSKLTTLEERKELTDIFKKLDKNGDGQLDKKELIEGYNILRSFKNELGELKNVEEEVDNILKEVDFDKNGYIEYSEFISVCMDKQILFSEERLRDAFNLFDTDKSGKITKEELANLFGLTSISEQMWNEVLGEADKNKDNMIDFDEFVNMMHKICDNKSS

[6] = target: Plasmodium falciparum protein kinase 6 (PK6, PF3D7_1337100) (UniProt Q8IDW1); assay: PfPK6 kinase inhibitors, biochemical, TCAMS library (AID 1159586); settings: recombinant PfPK6, Kinase-Glo ATP depletion luminescence
Chain of Plasmodium falciparum protein kinase 6 (PK6, PF3D7_1337100) (Q8IDW1 1-305): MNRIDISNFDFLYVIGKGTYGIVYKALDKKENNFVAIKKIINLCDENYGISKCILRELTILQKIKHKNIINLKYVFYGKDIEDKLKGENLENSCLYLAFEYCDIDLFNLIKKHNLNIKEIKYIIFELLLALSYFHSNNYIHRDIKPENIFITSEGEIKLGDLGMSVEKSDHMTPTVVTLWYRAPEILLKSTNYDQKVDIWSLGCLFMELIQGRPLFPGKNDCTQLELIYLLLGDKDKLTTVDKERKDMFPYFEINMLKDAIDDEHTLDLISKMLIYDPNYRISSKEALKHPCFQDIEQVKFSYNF

[7] = target: Protein kinase 7 (PK7), Plasmodium falciparum 3D7 (PF3D7_0213400) (UniProt Q7YTF7); assay: inhibition of Plasmodium PK7 catalytic activity – biochemical, TCAMS antimalarial set, Kinase-Glo luminescence (AID 1159587); settings: recombinant PfPK7, Kinase-Glo ATP depletion luminescence
Chain of Protein kinase 7 (PK7), Plasmodium falciparum 3D7 (PF3D7_0213400) (Q7YTF7 1-343): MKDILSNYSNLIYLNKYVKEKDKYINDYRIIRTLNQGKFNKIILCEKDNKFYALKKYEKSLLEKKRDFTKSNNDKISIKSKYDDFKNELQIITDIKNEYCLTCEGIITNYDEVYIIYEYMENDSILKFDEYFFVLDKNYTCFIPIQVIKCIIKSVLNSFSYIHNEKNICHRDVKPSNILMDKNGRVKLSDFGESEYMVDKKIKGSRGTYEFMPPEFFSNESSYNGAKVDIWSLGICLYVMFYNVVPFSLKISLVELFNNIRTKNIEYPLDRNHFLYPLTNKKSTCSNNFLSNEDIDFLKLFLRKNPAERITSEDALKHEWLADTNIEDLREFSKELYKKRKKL

[8] = target: Calcium-dependent protein kinase 4 (Plasmodium falciparum (isolate 3D7)) (UniProt Q8IBS5); assay: PfCDPK4 kinase inhibitors, biochemical, TCAMS library (AID 1159588; cut-off not given, nearly all actives have IC50 up to about 0.91 µM); settings: recombinant PfCDPK4, Kinase-Glo ATP depletion luminescence
Chain of Calcium-dependent protein kinase 4 (Plasmodium falciparum (isolate 3D7)) (Q8IBS5 whole entry, looked up): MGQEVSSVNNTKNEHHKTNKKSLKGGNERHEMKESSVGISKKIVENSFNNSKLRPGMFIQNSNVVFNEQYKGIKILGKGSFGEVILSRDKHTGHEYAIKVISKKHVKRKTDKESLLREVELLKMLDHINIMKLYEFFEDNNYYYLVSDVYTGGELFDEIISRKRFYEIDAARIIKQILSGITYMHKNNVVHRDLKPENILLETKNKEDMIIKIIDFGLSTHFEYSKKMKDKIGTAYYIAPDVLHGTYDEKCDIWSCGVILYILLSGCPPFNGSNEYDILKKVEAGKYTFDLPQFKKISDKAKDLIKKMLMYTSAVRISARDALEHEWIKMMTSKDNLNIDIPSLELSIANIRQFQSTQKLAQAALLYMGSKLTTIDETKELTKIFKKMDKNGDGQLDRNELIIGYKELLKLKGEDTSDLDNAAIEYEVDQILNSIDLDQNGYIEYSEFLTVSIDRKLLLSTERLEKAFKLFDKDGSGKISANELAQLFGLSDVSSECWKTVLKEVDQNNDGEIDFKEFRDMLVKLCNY

SMILES	growth inhibition [1]	inhibition [2]	inhibition [3]	growth inhibition [4]	outcome [5]	outcome [6]	outcome [7]	outcome [8]
O=C(Nc1ccccc1Br)N[C@@H]1CCN(c2ccnc3ccccc23)C1	90% (active)	25%	2%	91% (active)	inactive	inactive	inactive	inactive
COc1ccc(-c2cccc(NC(=O)c3cccc(C#N)c3)c2)cc1CN(C)CCO	30%	28%	-7%	96% (active)	inactive	inactive	inactive	inactive
CC1Cc2ccccc2N1S(=O)(=O)c1cccc(C(=O)Nc2nc(-c3ccccn3)cs2)c1 (centres undefined)	77% (active)	32%	-2%	84% (active)	inactive	inactive	inactive	inactive
